Results on 13 molecules are retold here after PubChem BioAssay.

The nature of assay [1]: RPL19A-GFP modulators, yeast TOR pathway, confirmation, cell-based, S. cerevisiae, flow cytometry, cherry picks, mother/daughter gates (AID 2270;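 active = GFP response below 50% of the DMSO control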). Conditions: S. cerevisiae RPL19A-GFP strain, 3 h, at 10 µM, stronger effect = lower value, 100 = same GFP as DMSO wells.
Assay [2] is described as follows: LAP4-GFP expression modulators in yeast, confirmation, cell-based, cherry picks, flow cytometry, mother/daughter gates (AID 2271;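 active = GFP response above 150% of the DMSO control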;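 note: ratio of sample to DMSO plate mean so 100% equals DMSO level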). As to conditions: S. cerevisiae LAP4-GFP strain, 3 h, at 10 µM, stronger effect = higher value, 100 means same as DMSO control.
Assay [3] can be described thus: modulators of MEP2-GFP levels in yeast, confirmation, S. cerevisiae, flow cytometry GFP, cherry picks (AID 2272;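 active = GFP response above 150% of the DMSO control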;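 note: ratio of well signal to plate DMSO mean so 100% equals DMSO level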). Conditions: S. cerevisiae MEP2-GFP strain, 3 h, at 10 µM, stronger effect = higher value.
The nature of assay [4]: AGP1-GFP expression modulators, hit retest, confirmation, cell-based, flow cytometry, S. cerevisiae, cherry picks (AID 2273).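 Note: median GFP channel fluorescence over the whole cell population gate.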 As to conditions: S. cerevisiae AGP1-GFP strain, 3 h, at 10 µM.
Assay [5] can be described thus: modulators of CIT2-GFP expression in yeast, confirmation, S. cerevisiae, GFP fusion, cherry picks, mother/daughter gates (AID 2274). As to conditions: S. cerevisiae CIT2-GFP strain, flow cytometry, 3 h, at 10 µM, stronger effect = higher value.
A short description of assay [6]: compound autofluorescence in yeast s288c, dose response, artefact control for yeast TOR pathway GFP screen, s288c strain (AID 2757;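 active = fluorescence span over the dose series, or activity score, above about 33, limit read from the data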;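 note: thousands of bead-calibrated equivalent soluble fluorophore molecules from median cell fluorescence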). Conditions: S. cerevisiae s288c, 520 nm autofluorescence, flow cytometry, 3 h; at 33 µM; stronger effect = higher value; zero means same as solvent-only cells.
The mark [7] stands for this setting: measured here: daughter cell gate.
Setting [8] is: measured here: mother cell gate.
Where [9] appears, read: measured here: daughter cell gate response.
The mark [10] stands for this setting: measured here: mother cell gate response.

The list shows a part of the results. Activity calls are given as the source filed them.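 Rule for the calls, unless noted: active = GFP response above 150% of the DMSO level; inconclusive = fewer than 70 events counted for a yeast strain; inactive = the rest.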

As to `C[n+]1ccc(/C=C/c2c[nH]c3ccccc23)cc1`, the GFP response vs DMSO was 107% (inactive) in assay [1], 105% in assay [1] (setting [7]), 107% in assay [1] (setting [8]) and 187% (active) in assay [3]. Besides, the GFP response relative to DMSO in assay [2] was 143% (inactive); in assay [2] (setting [9]), 143%; in assay [2] (setting [10]), 143%. Besides, the GFP response, % of DMSO in assay [4] is 107% (inactive); in assay [5], 145% (inactive); in assay [5] (setting [7]), 142%; in assay [5] (setting [8]) it was 146%. The fluorescence change (kMESF span) in assay [6] is 5.54 (inactive).

With `O=C1C=CC(=O)N1c1cccc(-c2ccccc2)c1`, the GFP response vs DMSO in assay [1] was 70.2% (inactive); in assay [1] (setting [7]), 84.3%; in assay [1] (setting [8]), 59.1%; in assay [3], 109% (inactive). Further, the GFP response relative to DMSO in assay [2] was 220% (active); in assay [2] (setting [10]), 191%. Moreover, the GFP response, % of DMSO in assay [4] was 104% (inactive); in assay [5] it was 86.1% (inactive); in assay [5] (setting [7]), 93.2%; in assay [5] (setting [8]), 70.8%.

Regarding `Clc1ccc(C2=NNC(=NCc3ccccc3)SC2)cc1`, the GFP response vs DMSO in assay [1] was 95.6% (inactive); in assay [1] (setting [7]) it was 94.6%; in assay [1] (setting [8]), 86.8%; in assay [3] it was 98.3% (inactive). The GFP response relative to DMSO in assay [2] is 97.9% (inactive); in assay [2] (setting [9]), 97.6%; in assay [2] (setting [10]) it was 98.3%. Further, the GFP response, % of DMSO is 93.9% (inactive) in assay [4], 99.7% (inactive) in assay [5], 101% in assay [5] (setting [7]) and 98.5% in assay [5] (setting [8]).

Consider `Cc1cc(O)c(C(=O)/C=C/c2c(F)c(F)c(F)c(F)c2F)c(=O)o1`, for which the GFP response vs DMSO in assay [1] is 98.2% (inactive); in assay [1] (setting [7]) it was 103%; in assay [1] (setting [8]), 94.9%; in assay [3], 109% (inactive). Also, the GFP response relative to DMSO in assay [2] is 152% (active); in assay [2] (setting [9]), 145%; in assay [2] (setting [10]) it was 160%. Moreover, the GFP response, % of DMSO in assay [4] is 101% (inactive); in assay [5], 97.3% (inactive); in assay [5] (setting [7]), 101%; in assay [5] (setting [8]), 94.4%. For the same molecule, the fluorescence change (kMESF span) in assay [6] was 9.67 (inactive).

For `C/C(=N\Nc1ncnc2sc(C)c(C)c12)c1ccccn1`, the GFP response vs DMSO in assay [1] was 194% (inactive); in assay [1] (setting [7]), 112%; in assay [1] (setting [8]), 175%; in assay [3], 967% (active). Also, the GFP response relative to DMSO is 434% (active) in assay [2] and 395% in assay [2] (setting [10]). The GFP response, % of DMSO is 107% (inactive) in assay [4], 449% (active) in assay [5], 118% in assay [5] (setting [7]) and 921% in assay [5] (setting [8]).

In the case of `Cc1ccc(C2CC(c3ccco3)=NN2S(C)(=O)=O)cc1` (stereo not drawn), the GFP response vs DMSO in assay [1] was 97.2% (inactive); in assay [1] (setting [7]), 97%; in assay [1] (setting [8]) it was 97.1%; in assay [3] it was 106% (inactive). Moreover, the GFP response relative to DMSO in assay [2] was 105% (inactive); in assay [2] (setting [9]) it was 102%; in assay [2] (setting [10]), 104%. The GFP response, % of DMSO is 93.8% (inactive) in assay [4], 96.4% (inactive) in assay [5], 98.3% in assay [5] (setting [7]) and 95.6% in assay [5] (setting [8]).

With `Nc1ccccc1SC(C[N+](=O)[O-])c1ccccc1` (stereo not drawn), the GFP response vs DMSO in assay [1] was 93.3% (inactive); in assay [1] (setting [7]) it was 96.3%; in assay [1] (setting [8]), 87.6%; in assay [3] it was 112% (inactive). The GFP response relative to DMSO in assay [2] is 173% (active); in assay [2] (setting [9]), 170%; in assay [2] (setting [10]), 169%. The GFP response, % of DMSO in assay [4] is 112% (inactive); in assay [5], 92.2% (inactive); in assay [5] (setting [7]), 100%; in assay [5] (setting [8]), 81.8%. Also, the fluorescence change (kMESF span) in assay [6] was 0.62 (inactive).

As to `CCCc1cc(NCc2ccccn2)n2nc(C)c(-c3ccccc3)c2n1`, the GFP response vs DMSO in assay [1] is 108% (inactive); in assay [1] (setting [7]) it was 88%; in assay [1] (setting [8]), 91.2%; in assay [3], 143% (inactive). For the same molecule, the GFP response relative to DMSO in assay [2] is 172% (active); in assay [2] (setting [10]) it was 148%. Moreover, the GFP response, % of DMSO is 107% (inactive) in assay [4], 92.6% (inactive) in assay [5], 81.7% in assay [5] (setting [7]) and 77.3% in assay [5] (setting [8]).

For `Cc1[nH][nH]c(=O)c1C(c1ccc(-c2ccc(Cl)cc2)o1)c1c(C)[nH][nH]c1=O`, the GFP response vs DMSO is 101% (inactive) in assay [1], 102% in assay [1] (setting [7]), 99.8% in assay [1] (setting [8]) and 114% (inactive) in assay [3]. The values for the GFP response relative to DMSO in assay [2], in assay [2] (setting [9]) and in assay [2] (setting [10]) were 188% (active), 179% and 179%, respectively. The GFP response, % of DMSO in assay [4] is 103% (inactive); in assay [5] it was 101% (inactive); in assay [5] (setting [7]), 102%; in assay [5] (setting [8]), 95.6%. For the same molecule, the fluorescence change (kMESF span) in assay [6] was 0.2 (inactive).

In the case of `Nc1cccnc1S(=O)(=O)c1cccc(C(F)(F)F)c1`, the GFP response vs DMSO in assay [1] was 97.6% (inactive); in assay [1] (setting [7]) it was 97.1%; in assay [1] (setting [8]) it was 97.2%; in assay [3], 102% (inactive). Also, the GFP response relative to DMSO in assay [2] was 96.7% (inactive); in assay [2] (setting [9]), 97.6%; in assay [2] (setting [10]), 94%. Moreover, the GFP response, % of DMSO in assay [4] was 98.9% (inactive); in assay [5], 96.9% (inactive); in assay [5] (setting [7]) it was 99.1%; in assay [5] (setting [8]) it was 93.8%.

Turning to `Oc1c(CN2CCN(c3ccc(F)cc3)CC2)cc(Cl)c2cccnc12`, the GFP response vs DMSO in assay [1] is 101% (inactive); in assay [1] (setting [7]) it was 102%; in assay [1] (setting [8]), 94.3%; in assay [3] it was 187% (active). In addition, the GFP response relative to DMSO was 264% (active) in assay [2], 253% in assay [2] (setting [9]) and 245% in assay [2] (setting [10]). For the same molecule, the GFP response, % of DMSO in assay [4] is 104% (inactive); in assay [5] it was 141% (inactive); in assay [5] (setting [7]), 159%; in assay [5] (setting [8]), 125%. Besides, in assay [6], the fluorescence change (kMESF span) was 0.21 (inactive).

For `CCN1/C(=C/C(C)=C/c2sc3ccccc3[n+]2CC)Sc2ccccc21`, the GFP response vs DMSO in assay [1] is 79.8% (inactive); in assay [1] (setting [7]), 61.3%; in assay [1] (setting [8]) it was 72.1%; in assay [3], 133% (inactive). Moreover, the GFP response relative to DMSO is 243% (active) in assay [2] and 211% in assay [2] (setting [10]). For the same molecule, the GFP response, % of DMSO in assay [4] was 101% (inactive); in assay [5], 100% (inactive); in assay [5] (setting [7]), 83.4%; in assay [5] (setting [8]) it was 97.7%.

For the molecule `Cc1ccc(/C=C2/C(=O)ON=C2c2ccccc2)o1`, the GFP response vs DMSO in assay [1] is 90.4% (inactive); in assay [1] (setting [7]), 87.7%; in assay [1] (setting [8]) it was 82.8%; in assay [3], 129% (inactive). The figures for the GFP response relative to DMSO in assay [2] and in assay [2] (setting [10]) were 250% (active) and 219%, respectively. Moreover, the GFP response, % of DMSO in assay [4] is 88.4% (inactive); in assay [5] it was 92.1% (inactive); in assay [5] (setting [7]), 90.9%; in assay [5] (setting [8]), 77%.
